The source of these data is PubChem BioAssay.

Usually AC50 stands for the midpoint of the concentration-response curve, whichever way the signal moves. The IC50 is the concentration that gives 50% inhibition. Usually viability stands for a read-out of living cells in per cent, often relative to untreated cells.

The nature of assay [1]: growth inhibition of DIPG glioma cells, dose response, cell-based, SU-DIPG-XVII, MIPE5.0, CellTiter-Glo, qHTS (AID 1347060; cut-off not given, nearly all actives have AC50 up to about 26 µM;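 as to AC50: cells exposed to compound for 48 hours before viability readout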). Conditions: SU-DIPG-XVII viability, CellTiter-Glo ATP luminescence.
A short description of assay [2]: growth inhibition of DIPG glioma cells, dose response, cell-based, SU-DIPG-XIII, MIPE5.0, CellTiter-Glo, qHTS (AID 1347064; cut-off not given, nearly all actives have AC50 up to about 23 µM;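 as to AC50: cells exposed to compound for 48 hours before the viability read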). Conditions: SU-DIPG-XIII viability, CellTiter-Glo ATP luminescence. On the technique in general: Cellular ATP, detected with luciferase, serves as a proxy for viable cell number.
The nature of assay [3]: viability loss in pontine glioma line – cell-based, SU-DIPG-XXV, MIPE5.0, CellTiter-Glo, qHTS, dose response (AID 1347065; cut-off not given, nearly all actives have AC50 up to about 26 µM;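 also: cells exposed to compound for 48 hours before ATP readout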). Conditions: CellTiter-Glo ATP luminescence.
Assay [4] can be described thus: SU-DIPG-VI glioma cell viability, MIPE4.0 library, CellTiter-Glo luminescence, qHTS (AID 1347066; cut-off not given, nearly all actives have AC50 up to about 30 µM;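 also: cells exposed to compound for 48 hours before readout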). Conditions: CellTiter-Glo ATP luminescence.
Assay [5] is described as follows: JHH-DIPG-1 glioma cell viability, MIPE5.0 library, CellTiter-Glo luminescence, qHTS (AID 1347067; cut-off not given, nearly all actives have AC50 up to about 26 µM;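 also: cells exposed to compound for 48 hours before readout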). Conditions: JHH-DIPG-1 glioma viability, CellTiter-Glo ATP luminescence.
Assay [6] is described as follows: SU-DIPG-XXV glioma cell viability, MIPE5.0 library, qHTS (AID 1347068; cut-off not given, nearly all actives have IC50 up to about 30 µM;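 as to IC50: cells exposed to compound for 48 hours before viability readout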).
A short description of assay [7]: sensitizers of A549 cells to miR-34 induction, primary screen, imaging, A549 dox-inducible miR-34, nuclei and caspase counts (AID 1347080;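 active = compounds whose cell count with miR-34 switched on is under 0.7 times the count with it off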). Conditions: A549 miR-34 inducible, Hoechst nuclei count, 48 h.
A short description of assay [8]: modifiers of HSF1 nuclear foci, imaging, Selleck Cancer Library (AID 1347162; in the data active = plate-normalised HSF1 focus index below about 0.46). Conditions: human cells, at 10 µM; SSMD: measured here: HSF1 foci SSMD mean; cell count: measured here: cell number; plate-normalised HSF1 focus index: stronger effect = lower value.
The nature of assay [9]: survival rescue of mitochondrial mutant cells in low glucose, primary screen, MELAS cybrids, Rieske KO mouse fibroblasts, CellTiter-Glo (AID 1508586;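 active = mean z-score across replicates of 1.96 or higher in either the MELAS or the Rieske mutant cell line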;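 also: z relative to plate mean and SD of compound and empty wells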).
Assay [10] is described as follows: ovarian cancer cell viability with rucaparib, profiling panel, oncology-focused library, rucaparib conditional (AID 1508598). Conditions: patient-derived ovarian cancer cells, CellTiter-Glo viability, 144 h, stronger effect = lower value.
Where [11] appears, read: stronger effect = lower value, cell number ratio, induced over uninduced.
The mark [12] stands for this setting: measured here: relative caspase fold change +Dox/-Dox.
The mark [13] stands for this setting: measured here: total cells with miR-34 induction, stronger effect = lower value.
Where [14] appears, read: measured here: total cells without miR-34 induction.
Setting [15] is: MELAS cybrid survival, CellTiter-Glo 48 h, stronger effect = higher value.
Where [16] appears, read: Rieske KO mouse fibroblast survival, CellTiter-Glo 72 h.

SMILES strings stand for the structures. Results filed as inconclusive are left out. Active and inactive are the calls of the source.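 The calls were made as follows, unless noted: active = normalized viability below 100% at a tested concentration; inactive = the rest.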

As for `CN1CCN(c2cccc(Nc3nc4c(-c5ccc(S(C)(=O)=O)cc5)cccn4n3)c2)CC1`, the AC50 is 16.6 µM (active) in assay [1]; 16.6 µM (active) in assay [2]; 11.8 µM (active) in assay [3]; 23.5 µM (active) in assay [4]; 20.9 µM (active) in [5]. Besides, the IC50 in [6] is 11.8 µM (active). Moreover, the fold change in [7] (setting [11]) is 0.892 (inactive); in assay [7] (setting [12]), 0.496. The cell count in assay [7] (setting [13]) was found to be 5770; in [7] (setting [14]), 6470; in assay [8] it was 6270. Moreover, in assay [8], the SSMD is -2.58. Further, in [8], the plate-normalised HSF1 focus index is 0.914 (inactive). Moreover, the z-score is -0.221 (inactive) in assay [9] (setting [15]) and 0.00545 in assay [9] (setting [16]). Moreover, the viability was 113% (inactive) in [10] (at 0.000305 µM, OCI-C5x cells, with rucaparib 10 µM, 100% = cells with rucaparib alone); 104% (inactive) in assay [10] (at 0.000305 µM, OCI-C5x cells, without rucaparib); 101% (inactive) in [10] (at 0.000305 µM, OCI-P5x cells, with rucaparib 20 µM, 100% = cells with rucaparib alone); 90.7% (active) in assay [10] (at 0.000305 µM, OCI-P5x cells, without rucaparib); 115% (inactive) in assay [10] (at 0.00122 µM, OCI-C5x cells, with rucaparib 10 µM, 100% = cells with rucaparib alone); 112% (inactive) in assay [10] (at 0.00122 µM, OCI-C5x cells, without rucaparib). The viability in [10] (at 0.00122 µM, OCI-P5x cells, with rucaparib 20 µM, 100% = cells with rucaparib alone) was 109% (inactive); in assay [10] (at 0.00122 µM, OCI-P5x cells, without rucaparib), 96.6% (active); in assay [10] (at 0.00488 µM, OCI-C5x cells, with rucaparib 10 µM, 100% = cells with rucaparib alone), 114% (inactive); in [10] (at 0.00488 µM, OCI-C5x cells, without rucaparib), 123% (inactive); in assay [10] (at 0.00488 µM, OCI-P5x cells, with rucaparib 20 µM, 100% = cells with rucaparib alone), 107% (inactive); in assay [10] (at 0.00488 µM, OCI-P5x cells, without rucaparib), 104% (inactive). Besides, the viability in assay [10] (at 0.0195 µM, OCI-C5x cells, with rucaparib 10 µM, 100% = cells with rucaparib alone) was 115% (inactive); in [10] (at 0.0195 µM, OCI-C5x cells, without rucaparib), 125% (inactive); in assay [10] (at 0.0195 µM, OCI-P5x cells, with rucaparib 20 µM, 100% = cells with rucaparib alone), 117% (inactive); in assay [10] (at 0.0195 µM, OCI-P5x cells, without rucaparib) it was 107% (inactive); in assay [10] (at 0.0781 µM, OCI-C5x cells, with rucaparib 10 µM, 100% = cells with rucaparib alone), 114% (inactive); in assay [10] (at 0.0781 µM, OCI-C5x cells, without rucaparib), 129% (inactive). Further, the viability was 112% (inactive) in assay [10] (at 0.0781 µM, OCI-P5x cells, with rucaparib 20 µM, 100% = cells with rucaparib alone); 99.2% (active) in assay [10] (at 0.0781 µM, OCI-P5x cells, without rucaparib); 113% (inactive) in [10] (at 0.313 µM, OCI-C5x cells, with rucaparib 10 µM, 100% = cells with rucaparib alone); 128% (inactive) in [10] (at 0.313 µM, OCI-C5x cells, without rucaparib); 115% (inactive) in [10] (at 0.313 µM, OCI-P5x cells, with rucaparib 20 µM, 100% = cells with rucaparib alone); 111% (inactive) in assay [10] (at 0.313 µM, OCI-P5x cells, without rucaparib). Also, the viability was 115% (inactive) in [10] (at 1.25 µM, OCI-C5x cells, with rucaparib 10 µM, 100% = cells with rucaparib alone); 138% (inactive) in assay [10] (at 1.25 µM, OCI-C5x cells, without rucaparib); 112% (inactive) in assay [10] (at 1.25 µM, OCI-P5x cells, with rucaparib 20 µM, 100% = cells with rucaparib alone); 111% (inactive) in assay [10] (at 1.25 µM, OCI-P5x cells, without rucaparib); 110% (inactive) in assay [10] (at 5 µM, OCI-C5x cells, with rucaparib 10 µM, 100% = cells with rucaparib alone); 206% (inactive) in [10] (at 5 µM, OCI-C5x cells, without rucaparib). For the same compound, the viability is 45% (active) in assay [10] (at 5 µM, OCI-P5x cells, with rucaparib 20 µM, 100% = cells with rucaparib alone) and 77.6% (active) in assay [10] (at 5 µM, OCI-P5x cells, without rucaparib).
`Nc1nc(N)c2nc(-c3cccc(Cl)c3)c(N)nc2n1`: the AC50 in assay [1] was 1.32 µM (active); in assay [2], 9.34 µM (active); in assay [3], 8.33 µM (active); in [5], 16.6 µM (active).
As to `Cc1c[nH]c2ncnc(N3CCC(CN)(C(=O)Nc4cccc(OC(=O)N(C)C)c4)CC3)c12`, the compound was called inactive in assay [1]. In addition, the AC50 was 11.8 µM (active) in assay [2] and 16.6 µM (active) in assay [3].
Consider `CC(C)n1ncnc1-c1cn2c(n1)-c1ccc(O[C@@H](C)C(N)=O)cc1OCC2`, for which the AC50 is 1.32 µM (active) in [1], 1.05 µM (active) in [2] and 0.59 µM (active) in assay [3].
In the case of `O=C(O)CCCCC(CCSCc1ccccc1)SCc1ccccc1` (stereo not drawn), the result in assay [1], in assay [2], in [3], in assay [4], in [5] and in assay [6] was inactive. Moreover, the fold change was 0.896 (inactive) in assay [7] (setting [11]) and 0.838 in assay [7] (setting [12]). Moreover, the cell count is 9470 in assay [7] (setting [13]) and 10600 in assay [7] (setting [14]). For the same compound, the z-score is -0.291 (inactive) in [9] (setting [15]) and 0.614 in assay [9] (setting [16]).
`CCOc1ccc(Cc2cc([C@@H]3O[C@H](CO)[C@@H](O)[C@H](O)[C@H]3O)ccc2Cl)cc1`: the call in assay [1], in assay [2], in assay [3], in [4], in assay [5] and in [6] was inactive. Besides, in [8], the SSMD stood at 1.4. The same compound registered a cell count in assay [8] of 6780. Further, the plate-normalised HSF1 focus index in [8] is 1.07 (inactive).
